Records with an inconclusive call do not appear. A number with no mark means an inactive call. Calls of active or inactive are those of the source. Calls come from the whole dose curve; as a rule, active = well fitted inhibition curve with a large enough effect in the repeat runs; inconclusive = weak or mixed curves; inactive = no such curve, though single readings can be large or run the other way.
These molecules were tested against Cytochrome P450 3A4 (Homo sapiens) (UniProt P08684) (assay: Cytochrome P450 Family 3 Subfamily A Member 4 (CYP3A4) small molecule antagonists: luciferase reporter qHTS assay (AID 1671201; note: nearly all actives have a fitted effect of over 50% in size)). Details: P450-Glo CYP3A4 enzyme, luciferin luminescence, 1 h; series mostly up to 115 µM; activity change, negative = inhibition: at the top concentration.
How it was run: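 Inhibition of CYP3A4 is measured as loss of light: the enzyme converts a proluciferin substrate to luciferin, detected luminescently. Reaction ran 1 h at room temperature with NADPH regeneration after a 10 min compound preincubation.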
% is set by controls: 0 for no effect and ±100 for the full control effect; potency is the fitted concentration of half-maximal effect.

Cytochrome P450 3A4 (Homo sapiens), sequence (P08684 whole entry, looked up): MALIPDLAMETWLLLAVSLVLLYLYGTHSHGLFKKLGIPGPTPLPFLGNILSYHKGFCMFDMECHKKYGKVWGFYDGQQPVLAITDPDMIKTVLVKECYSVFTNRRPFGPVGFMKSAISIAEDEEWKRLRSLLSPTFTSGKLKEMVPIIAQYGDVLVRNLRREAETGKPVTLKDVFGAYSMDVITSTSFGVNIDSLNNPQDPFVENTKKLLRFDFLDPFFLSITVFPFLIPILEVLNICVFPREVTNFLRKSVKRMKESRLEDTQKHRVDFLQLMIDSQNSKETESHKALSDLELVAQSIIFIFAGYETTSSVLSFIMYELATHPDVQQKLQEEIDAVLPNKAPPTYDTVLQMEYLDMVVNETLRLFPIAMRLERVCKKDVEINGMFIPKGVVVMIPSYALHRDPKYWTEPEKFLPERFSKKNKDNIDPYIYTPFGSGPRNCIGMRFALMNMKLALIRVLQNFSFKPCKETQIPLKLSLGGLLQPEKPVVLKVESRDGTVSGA

Structure (SMILES) | Potency | activity change, negative = inhibition
CCCOc1sc(C(=O)N2CCC(c3cc(CN)ccc3F)CC2)c(C)c1Br | 10.3 µM (active) | –
CO[Si](CCC1CCC2OC2C1)(OC)OC (configuration not stated) | – | 3.26%
C=C(c1ccc(C(=O)O)cc1)c1cc2c(cc1C)C(C)(C)CCC2(C)C | – | -17.3% [at 52.9 µM]
CCOC(/C=C(\C)CCC=C(C)C)OCC | – | 2.91%
CCC1CCCCC1 | – | 2.45%
COC(=O)NCCC[Si](OC)(OC)OC | 28.3 µM (active) | –
CCOC(OCC)C(=O)c1ccccc1 | – | 30%

Source: PubChem BioAssay (Tox21)
